ChEMBL document CHEMBL1201862, “PubChem BioAssay data set” (2004)
The whole screen tested about 58,000 sequences, of which about 3,600 (6.2%) were called active. No stated cut-off is given here; in the data, active = GI50 up to about 1.1 µM and inactive = higher. These entries were drawn from the full list. Measured potencies and affinities stand elsewhere.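 96-well plates; 48 h exposure; 5 concentrations. Endpoints by linear interpolation between flanking doses. Not reached: highest tested concentration assigned. GI50: concentration for 50% inhibition of growth.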

test system: OVCAR-8; experiment: NCI tumour cell line growth inhibition, 48 h

Substance | GI50 [µM]
[Bis(aminomethyl)dimethylsilane]tetrachloroplatinum(IV), CHEMBL2146190 | 12
mu-(1,7-nanodiamine-N,N')bis-(cis-aminedichloroplatimum (II)), CHEMBL2146215 | 52.6
CISPLATIN, CHEMBL11359 | 4.52
[Bis(aminomethyl)diethylsilane]tetrachloroplatinum(IV), CHEMBL2146203 | 3.53
[Bis(aminomethyl)ethylmethylsilane]tetrachloroplatinum(IV), CHEMBL2146192 | 3.7
[Bis(aminomethyl)tetramethylenesilane]tetrachloropaltinum(IV), CHEMBL2146189 | 6.01
cis-Bis[[(trimethylsilyl)methyl]amino]tetrachloroplatinum(IV), CHEMBL2146191 | 2.44
[Bis(aminomethyl)dimethylsilane]dichloroplatinum (II), CHEMBL2146201 | 29.8
[Bis(aminomethyl)pentamethylenesilane]tetrachloropaltinum(IV), CHEMBL2146204 | 2.17
[Bis(aminomethyl)tetramethylenesilane]dichloropaltinum(II), CHEMBL2146205 | 17
[Bis(aminomethyl)pentamethylenesilane]dichloropaltinum(II), CHEMBL2146202 | 2.05
